Assay results as given in PubChem BioAssay (Tox21).
Records with an inconclusive call do not appear. A call without a number means that no potency is given here. Some compounds were tested as several samples or in several runs, with calls that do not always agree. Active and inactive are the calls of the source. Unless noted, the call rests on the fitted dose curve; in most records, active means well fitted curve in the direction sought with a large enough effect in the repeat runs; inconclusive means weak or mixed curves; inactive means no such curve, though single readings can be large; an effect the other way counts as inactive or inconclusive.

Tests used:
[1] = biological target: Thyrotropin-releasing hormone receptor (Homo sapiens) (UniProt P34981); assay: qHTS assay to identify small molecule agonists of the thyrotropin-releasing hormone receptor (TRHR) signaling pathway (AID 1346891; calls by dose curve; further: series mostly up to about 58 µM)
Procedure, shortened: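 Agonist-mode intracellular calcium readout: kinetic fluorescence over 3 min at 1 s intervals after compound addition to TRHR-HEK293 cells (18 h seeded, 2 h dye-loaded at 37 C). Fifteen concentrations, triplicates.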

[2] = Human pregnane X receptor (PXR) small molecule agonists, qHTS cell viability counter screen (AID 1346977); further: nearly all actives have a fitted effect of over 50% in size
Procedure, shortened: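 Same-well viability read: CellTiter-Fluor added after 23 hr compound exposure, fluorescence measured 1 hr later. Cells were PXR-Luc HepG2 seeded at 2,000/well in 5% charcoal-stripped FBS medium, rested 5 hr before dosing at 37 C.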

[3] = Caspase-3/7 induction in CHO-K1 cells by small molecules, qHTS cell viability counter screen (AID 1346979); further: nearly all actives have a fitted effect of over 35% in size
Procedure, shortened: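 Cytotoxicity counter screen: CellTiter-Fluor added to compound-treated wild-type CHO-K1 cells at 16 h (37C, 5% CO2), fluorescence measured 1 h later; same wells as caspase-3/7 measurement.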

[4] = Caspase-3/7 induction in HepG2 cells by small molecules, qHTS cell viability counter screen (AID 1346981); further: series mostly up to about 92 µM; nearly all actives have a fitted effect of over 30% in size
Procedure, shortened: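 Wild-type HepG2 cells (2,000/well) were allowed to settle for 5 hr at 37 C, 5% CO2, then dosed with compounds in DMSO by pin transfer. After 16 hr at 37 C, CellTiter-Fluor was added and fluorescence read 1 hr later.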

[5] = biological target: Nuclear receptor subfamily 1 group I member 2 (Homo sapiens) (UniProt O75469); assay: Human pregnane X receptor (PXR) small molecule agonists, qHTS assay (AID 1346982); further: nearly all actives have a fitted effect of over 35% in size; further: potency means the concentration at half of the fitted maximal effect
Procedure, shortened: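 PXR-Luc HepG2 cells (CYP3A4 promoter-driven luciferase) were seeded in medium with 5% charcoal-stripped FBS, left 5 hr at 37 C, then exposed to compounds in DMSO for 24 hr. Luminescence was read after ONE-Glo addition.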

[6] = biological target: Nuclear receptor subfamily 1 group I member 2 (Rattus norvegicus) (UniProt Q9R1A7); assay: Rat pregnane X receptor (rPXR) activation by small molecules, qHTS assay (AID 1346983); details: rPXR luciferase reporter cells, One-Glo luminescence, 24 h; max activation: stronger effect = higher value; further: nearly all actives have a fitted effect of over 20% in size
Procedure, shortened: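 Cell-based rPXR activation assay: rPXR cells, 2,000 per well, rested 5hr at 37 C, then exposed to compounds in DMSO for 24 hr at 37 C. Luciferase activity read by One-Glo luminescence after 30 min at room temperature.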

[7] = biological target: Nuclear receptor subfamily 1 group I member 2 (Homo sapiens) (UniProt O75469); assay: CYP3A4 induction through human pregnane X receptor (PXR) by small molecules, qHTS assay (AID 1346984); further: nearly all actives have a fitted effect of over 40% in size
Procedure, shortened: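 DPX-2 cells (HepG2 co-transfected with PXR and CYP3A4 promoter-luciferase) treated with compounds 24 h at 37C; luciferin-IPA CYP3A4 substrate 3uM final added for 3 h, then One-Glo; luminescence read. qHTS format.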

[8] = biological target: Nuclear receptor subfamily 1 group I member 2 (Homo sapiens) (UniProt O75469); assay: Human pregnane X receptor (PXR) activation by small molecules, qHTS assay (AID 1346985); further: nearly all actives have a fitted effect of over 40% in size
Procedure, shortened: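 DPX-2 cells (HepG2 co-transfected with a PXR response element and a CYP3A4-promoter luciferase construct) were seeded at 2,000 per well, rested 5 hr at 37C, then exposed to DMSO-dissolved compounds for 24 hr. Activation was read as luciferase luminescence.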

[9] = biological target: Cytochrome P450 2D6 (Homo sapiens) (UniProt P10635); assay: Cytochrome P450 Family 2 Subfamily D Member 6 (CYP2D6) small molecule antagonists: luciferase reporter qHTS assay (AID 1671196); further: nearly all actives have a fitted effect of over 50% in size; further: potency means the concentration at half of the fitted maximal effect
Procedure, shortened: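 CYP2D6 enzyme–substrate mix was held with compound for 10 min at room temperature, then NADPH regeneration solution was added and the reaction ran 1 h at room temperature. Luciferin product was detected by luminescence after 20 min with detection reagent.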

[10] = biological target: Cytochrome P450 2C19 (Homo sapiens) (UniProt P33261); assay: Cytochrome P450 Family 2 Subfamily C Member 19 (CYP2C19) small molecule antagonists: luciferase reporter qHTS assay (AID 1671197); further: nearly all actives have a fitted effect of over 65% in size; further: potency means the concentration at half of the fitted maximal effect
Procedure, shortened: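 P450-Glo CYP2C19 system: enzyme-substrate mix with compound 10 min at room temperature, then NADPH regeneration solution, 1 h at 37C. Proluciferin-to-luciferin conversion detected by luminescence after 20 min with detection reagent; ketoconazole as positive control.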

[11] = biological target: Cytochrome P450 2C9 (Homo sapiens) (UniProt P11712); assay: Cytochrome P450 Family 2 Subfamily C Member 9 (CYP2C9) small molecule antagonists: luciferase reporter qHTS assay (AID 1671198); further: nearly all actives have a fitted effect of over 50% in size; further: potency means the concentration at half of the fitted maximal effect
Procedure, shortened: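 P450-Glo proluciferin substrate with CYP2C9 enzyme; 10 min RT preincubation, then NADPH regeneration 1 h at 37C; luciferin detection reagent 20 min RT, luminescence in relative luminescence units.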

[12] = biological target: Cytochrome P450 1A2 (Homo sapiens) (UniProt P05177); assay: Cytochrome P450 Family 1 Subfamily A Member 2 (CYP1A2) small molecule antagonists: luciferase reporter qHTS assay (AID 1671199); further: nearly all actives have a fitted effect of over 50% in size; further: potency means the concentration at half of the fitted maximal effect
Procedure, shortened: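 Human CYP1A2 activity measured with a P450-Glo proluciferin substrate; compounds in DMSO preincubated 10 min at room temperature with enzyme-substrate mix, then NADPH regeneration system added for 1 h. Luciferin detection reagent, 20 min, luminescence read.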

[13] = biological target: Voltage-gated inwardly rectifying potassium channel KCNH2 (Homo sapiens) (UniProt Q12809); assay: Human Ether-a-go-go-Related Gene (hERG) channel small molecule antagonists: fluorescence cell-based qHTS assay (AID 1671200)
Procedure, shortened: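 Thallium flux as potassium surrogate: FluxOR II dye loaded 1 h at room temperature into hERG-expressing U2OS cells, then stimulus buffer added after 10 min. Kinetic 480 nm excitation/540 nm emission read, 2 min.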

[14] = biological target: Cytochrome P450 3A4 (Homo sapiens) (UniProt P08684); assay: Cytochrome P450 Family 3 Subfamily A Member 4 (CYP3A4) small molecule antagonists: luciferase reporter qHTS assay (AID 1671201)
Procedure, shortened: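 Recombinant human CYP3A4 converts a proluciferin substrate to luciferin over 1 h at room temperature after NADPH regeneration solution is added (compound preincubated 10 min); detection reagent stops reaction, luminescence read 20 min later as relative units.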

[15] = Caspase-3/7 induction in CHO-K1 cells by small molecules, qHTS assay (AID 1346980); further: nearly all actives have a fitted effect of over 15% in size
Procedure, shortened: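 Wild-type CHO-K1 cells exposed to compounds for 17hr at 37 C, 5% CO2. Caspase-3/7 activity then measured by Caspase-Glo 3/7 luminescence after 30min at room temperature.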

[16] = Caspase-3/7 induction in HepG2 cells by small molecules, qHTS assay (AID 1346978); further: nearly all actives have a fitted effect of over 15% in size
Procedure, shortened: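 Wild-type HepG2 cells, 2,000/well, settled 5 hr at 37 C and 5% CO2, then compound-treated for 17 hr; caspase-3/7 activity read by luminescent Caspase-Glo 3/7 after 30 min at room temperature.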

Sequence of Voltage-gated inwardly rectifying potassium channel KCNH2 (Homo sapiens) (Q12809 whole entry, looked up): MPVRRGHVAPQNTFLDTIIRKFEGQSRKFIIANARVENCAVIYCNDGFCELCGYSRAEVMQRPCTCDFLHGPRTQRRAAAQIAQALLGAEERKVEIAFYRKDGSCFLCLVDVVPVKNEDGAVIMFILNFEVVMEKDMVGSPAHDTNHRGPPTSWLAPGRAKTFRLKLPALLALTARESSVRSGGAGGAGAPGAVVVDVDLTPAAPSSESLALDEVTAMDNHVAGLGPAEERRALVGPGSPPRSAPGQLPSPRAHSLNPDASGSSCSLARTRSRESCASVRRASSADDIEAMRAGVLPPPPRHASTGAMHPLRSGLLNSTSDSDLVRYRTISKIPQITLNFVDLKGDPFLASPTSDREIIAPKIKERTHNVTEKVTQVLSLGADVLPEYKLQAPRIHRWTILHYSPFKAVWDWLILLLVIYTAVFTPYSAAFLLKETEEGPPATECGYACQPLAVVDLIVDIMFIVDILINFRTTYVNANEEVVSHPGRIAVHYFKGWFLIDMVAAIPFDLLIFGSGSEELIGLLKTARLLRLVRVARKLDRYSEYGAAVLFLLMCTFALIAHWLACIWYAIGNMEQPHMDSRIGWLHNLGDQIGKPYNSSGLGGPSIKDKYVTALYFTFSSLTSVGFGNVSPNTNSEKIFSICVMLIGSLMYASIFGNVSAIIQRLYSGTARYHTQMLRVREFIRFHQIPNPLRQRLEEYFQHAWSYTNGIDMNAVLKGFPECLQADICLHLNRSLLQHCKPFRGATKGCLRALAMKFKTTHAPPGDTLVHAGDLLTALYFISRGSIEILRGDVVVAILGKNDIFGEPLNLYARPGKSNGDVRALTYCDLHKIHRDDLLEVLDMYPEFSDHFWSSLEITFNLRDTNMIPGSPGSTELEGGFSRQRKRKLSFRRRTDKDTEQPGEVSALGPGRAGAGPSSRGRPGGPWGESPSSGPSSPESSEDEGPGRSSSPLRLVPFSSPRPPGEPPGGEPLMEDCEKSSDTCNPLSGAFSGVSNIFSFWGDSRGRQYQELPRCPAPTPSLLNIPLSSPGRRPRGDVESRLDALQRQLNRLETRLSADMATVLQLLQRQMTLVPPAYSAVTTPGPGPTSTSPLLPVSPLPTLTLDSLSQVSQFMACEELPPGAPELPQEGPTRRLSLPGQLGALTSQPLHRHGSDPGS
Sequence of Cytochrome P450 1A2 (Homo sapiens) (P05177 whole entry, looked up): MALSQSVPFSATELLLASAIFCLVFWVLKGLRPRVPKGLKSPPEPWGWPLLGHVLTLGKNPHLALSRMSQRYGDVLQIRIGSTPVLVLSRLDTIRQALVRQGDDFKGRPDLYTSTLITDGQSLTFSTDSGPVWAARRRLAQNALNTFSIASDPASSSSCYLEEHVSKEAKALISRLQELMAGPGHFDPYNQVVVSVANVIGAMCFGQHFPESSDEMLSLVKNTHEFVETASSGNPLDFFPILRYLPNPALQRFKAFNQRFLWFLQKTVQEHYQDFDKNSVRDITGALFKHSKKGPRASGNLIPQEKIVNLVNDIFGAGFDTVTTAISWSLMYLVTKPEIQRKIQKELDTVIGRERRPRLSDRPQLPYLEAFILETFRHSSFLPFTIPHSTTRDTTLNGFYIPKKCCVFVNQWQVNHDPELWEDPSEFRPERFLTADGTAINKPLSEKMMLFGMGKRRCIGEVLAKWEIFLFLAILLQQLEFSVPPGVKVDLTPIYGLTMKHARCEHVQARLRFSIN
Sequence of Thyrotropin-releasing hormone receptor (Homo sapiens) (P34981 whole entry, looked up): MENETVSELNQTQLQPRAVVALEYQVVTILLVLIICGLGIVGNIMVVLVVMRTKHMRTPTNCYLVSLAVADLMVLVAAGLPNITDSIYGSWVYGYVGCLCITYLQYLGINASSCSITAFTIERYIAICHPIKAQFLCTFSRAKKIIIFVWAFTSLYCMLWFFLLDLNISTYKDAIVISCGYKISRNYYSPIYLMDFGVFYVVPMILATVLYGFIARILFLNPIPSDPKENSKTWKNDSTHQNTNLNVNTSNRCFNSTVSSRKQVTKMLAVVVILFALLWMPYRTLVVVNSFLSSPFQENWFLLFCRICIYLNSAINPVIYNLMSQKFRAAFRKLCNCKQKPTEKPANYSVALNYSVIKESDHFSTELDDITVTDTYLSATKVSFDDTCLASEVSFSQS
Sequence of Nuclear receptor subfamily 1 group I member 2 (Homo sapiens) (O75469 whole entry, looked up): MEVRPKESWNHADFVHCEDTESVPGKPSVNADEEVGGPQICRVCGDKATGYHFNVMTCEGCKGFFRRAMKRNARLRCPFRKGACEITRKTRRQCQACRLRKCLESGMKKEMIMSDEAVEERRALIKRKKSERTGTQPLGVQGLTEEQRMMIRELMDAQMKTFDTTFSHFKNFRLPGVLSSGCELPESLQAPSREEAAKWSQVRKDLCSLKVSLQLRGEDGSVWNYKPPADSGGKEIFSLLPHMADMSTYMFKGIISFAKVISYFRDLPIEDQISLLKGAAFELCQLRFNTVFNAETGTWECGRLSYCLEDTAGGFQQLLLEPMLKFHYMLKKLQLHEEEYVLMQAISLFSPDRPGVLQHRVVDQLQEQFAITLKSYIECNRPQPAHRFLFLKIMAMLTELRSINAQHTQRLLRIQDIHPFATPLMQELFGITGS
Sequence of Cytochrome P450 2D6 (Homo sapiens) (P10635 whole entry, looked up): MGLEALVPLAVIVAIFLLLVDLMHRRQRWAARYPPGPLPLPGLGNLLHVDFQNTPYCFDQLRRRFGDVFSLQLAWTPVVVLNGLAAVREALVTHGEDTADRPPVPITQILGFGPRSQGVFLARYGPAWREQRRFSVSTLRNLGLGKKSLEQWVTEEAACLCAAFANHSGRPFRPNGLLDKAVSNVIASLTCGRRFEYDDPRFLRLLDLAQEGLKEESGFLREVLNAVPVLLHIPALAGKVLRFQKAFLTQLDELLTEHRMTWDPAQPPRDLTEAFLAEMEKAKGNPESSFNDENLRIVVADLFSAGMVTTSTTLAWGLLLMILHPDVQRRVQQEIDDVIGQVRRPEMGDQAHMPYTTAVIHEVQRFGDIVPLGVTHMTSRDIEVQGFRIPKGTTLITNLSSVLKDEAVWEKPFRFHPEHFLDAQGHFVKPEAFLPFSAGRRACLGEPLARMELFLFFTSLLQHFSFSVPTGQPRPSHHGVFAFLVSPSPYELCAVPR
Sequence of Cytochrome P450 3A4 (Homo sapiens) (P08684 whole entry, looked up): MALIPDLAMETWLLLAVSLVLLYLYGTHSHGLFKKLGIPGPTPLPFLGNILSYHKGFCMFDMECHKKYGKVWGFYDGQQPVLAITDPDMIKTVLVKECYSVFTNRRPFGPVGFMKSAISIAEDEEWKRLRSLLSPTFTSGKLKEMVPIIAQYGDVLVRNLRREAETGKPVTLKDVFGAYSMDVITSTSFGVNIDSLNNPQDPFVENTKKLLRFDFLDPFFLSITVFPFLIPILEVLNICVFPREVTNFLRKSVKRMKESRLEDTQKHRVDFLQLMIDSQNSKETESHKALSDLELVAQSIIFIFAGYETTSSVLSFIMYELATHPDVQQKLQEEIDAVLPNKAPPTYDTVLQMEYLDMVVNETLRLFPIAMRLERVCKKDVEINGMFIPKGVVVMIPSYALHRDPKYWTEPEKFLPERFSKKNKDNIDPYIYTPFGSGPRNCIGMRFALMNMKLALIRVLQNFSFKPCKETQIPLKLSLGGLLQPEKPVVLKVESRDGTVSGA
Sequence of Cytochrome P450 2C9 (Homo sapiens) (P11712 whole entry, looked up): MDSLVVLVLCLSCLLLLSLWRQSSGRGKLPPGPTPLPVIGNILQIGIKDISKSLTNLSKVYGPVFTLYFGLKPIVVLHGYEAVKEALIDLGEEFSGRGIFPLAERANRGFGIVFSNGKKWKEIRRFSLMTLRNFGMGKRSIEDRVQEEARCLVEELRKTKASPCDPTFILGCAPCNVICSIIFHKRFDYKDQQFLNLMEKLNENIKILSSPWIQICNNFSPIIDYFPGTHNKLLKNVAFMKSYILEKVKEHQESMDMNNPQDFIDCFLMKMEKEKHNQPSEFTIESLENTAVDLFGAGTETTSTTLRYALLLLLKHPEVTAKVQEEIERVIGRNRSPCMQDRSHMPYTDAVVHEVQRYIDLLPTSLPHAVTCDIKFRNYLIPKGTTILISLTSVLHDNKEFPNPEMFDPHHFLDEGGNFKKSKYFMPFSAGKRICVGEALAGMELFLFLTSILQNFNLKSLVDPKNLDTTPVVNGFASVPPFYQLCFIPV
Sequence of Cytochrome P450 2C19 (Homo sapiens) (P33261 whole entry, looked up): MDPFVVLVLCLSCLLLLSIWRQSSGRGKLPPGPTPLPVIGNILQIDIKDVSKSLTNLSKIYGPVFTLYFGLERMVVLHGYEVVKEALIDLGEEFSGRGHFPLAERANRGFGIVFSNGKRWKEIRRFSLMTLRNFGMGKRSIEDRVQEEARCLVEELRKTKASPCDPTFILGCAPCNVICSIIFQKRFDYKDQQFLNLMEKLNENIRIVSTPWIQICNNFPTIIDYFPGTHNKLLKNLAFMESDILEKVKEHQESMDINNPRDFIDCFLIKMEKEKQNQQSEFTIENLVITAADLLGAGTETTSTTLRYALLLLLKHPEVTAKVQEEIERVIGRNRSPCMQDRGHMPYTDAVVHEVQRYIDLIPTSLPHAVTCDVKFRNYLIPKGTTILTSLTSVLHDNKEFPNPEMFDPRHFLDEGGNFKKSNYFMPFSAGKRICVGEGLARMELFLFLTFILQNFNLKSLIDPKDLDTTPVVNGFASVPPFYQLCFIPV
Sequence of Nuclear receptor subfamily 1 group I member 2 (Rattus norvegicus) (Q9R1A7 whole entry, looked up): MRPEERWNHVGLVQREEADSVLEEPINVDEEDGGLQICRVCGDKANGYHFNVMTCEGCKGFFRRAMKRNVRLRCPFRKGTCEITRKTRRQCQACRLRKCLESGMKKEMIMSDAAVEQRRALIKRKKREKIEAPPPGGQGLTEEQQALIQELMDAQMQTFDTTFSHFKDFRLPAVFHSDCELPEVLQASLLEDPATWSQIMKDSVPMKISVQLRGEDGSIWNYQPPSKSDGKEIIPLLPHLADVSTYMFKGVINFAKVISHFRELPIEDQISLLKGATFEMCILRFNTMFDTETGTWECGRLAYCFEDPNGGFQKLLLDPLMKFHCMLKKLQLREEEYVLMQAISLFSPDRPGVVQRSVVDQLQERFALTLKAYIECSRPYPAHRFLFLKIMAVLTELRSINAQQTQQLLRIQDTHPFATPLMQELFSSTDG

| SMILES | Potency [1] | Potency [2] | Potency [3] | Potency [4] | Potency [5] | max activation [6] | outcome [7] | outcome [8] | Potency [9] | Potency [10] | Potency [11] | Potency [12] | Potency [13] | Potency [14] | Potency [15] | Potency [16] |
| --- | --- | --- | --- | --- | --- | --- | --- | --- | --- | --- | --- | --- | --- | --- | --- | --- |
| c1ccc2ccccc2c1 | inactive | inactive | inactive | inactive | inactive | -0.655% (inactive) | inactive | inactive | inactive | inactive | inactive | 70.7 µM (active) and inactive | inactive | inactive | – | – |
| O=[N+]([O-])c1cccc(Cl)c1 | inactive | inactive | – | inactive | inactive | – | – | – | inactive | inactive | inactive | inactive | inactive | inactive | inactive | – |
| CCCCCCC(C)(C)S | inactive | inactive | – | inactive | 30.9 µM (active) and inactive | – | – | – | inactive | 22.6 µM (active) and inactive | 32 µM (active) and inactive | – | inactive | – | inactive | inactive |
| CC(=O)Nc1ccc(C(=O)O)cc1 | inactive | inactive | inactive | inactive | inactive | -3.56% (inactive) | inactive | inactive | inactive | inactive | inactive | inactive | inactive | inactive | inactive | – |
| O=C(Cl)c1c(Cl)c(Cl)c(C(=O)Cl)c(Cl)c1Cl | inactive | inactive | – | inactive | inactive | – | – | – | 89.4 µM (active) | inactive | inactive | inactive | inactive | inactive | – | inactive |
| CCCCCCCCC | inactive | inactive | inactive | inactive | inactive | – | – | – | inactive | inactive | inactive | inactive | inactive | inactive | – | – |
| c1ccc2[nH]cnc2c1 | inactive | inactive | inactive | inactive | inactive | – | – | – | inactive | inactive | inactive | inactive | inactive | – | – | – |
